The entries come from a sample that favours hits as a whole.
BL2 CD40 inh = CD40 pathway inhibition in BL2 cells; BL2 NF-kB luciferase reporter, CD40L-induced, 4 h; inhibition, % at 10 µM; actives 0.94% (n = 83,000); AID 1053188;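 active = mean inhibition of at least 50% with a set share of replicates also reaching that level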;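 also: 0% = neutral control wells and 100% = IKK inhibitor VII at 50 µM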
The depositor's hits bear a star; + = active, no number; [ ] = another dose, or the depositor's remark.

SMILES	BL2 CD40 inh
CCCNC(=O)NC[C@H]1[C@H](c2ccc(C3=CCCC3)cc2)[C@H](CO)N1C(C)=O	3
Cc1ccccc1S(=O)(=O)N1[C@H](C#N)[C@@H](c2ccc(C#CC3CCCCC3)cc2)[C@@H]1CO	0
COc1cc(/C=C/c2ccc(OC)cc2OC)cc(OC)c1	-22[25 µM]
Cc1cc(NC(c2cccnc2)c2ccc3cccnc3c2O)no1 (centres undefined)	-52
Cc1ccccc1NC(=O)c1nc(S(C)(=O)=O)ncc1Cl	104*
CC(=O)Nc1ccc2c(c1)CC(=O)N(C)C[C@@H](C)[C@H](CN(C)C(C)=O)O2	0
CN1C(=O)c2cc(NC(=O)Nc3ccccc3Cl)ccc2OC[C@@H]2O[C@@H](CC(=O)NCCCN3CCOCC3)CC[C@@H]21	-3[25 µM]
CO[C@@H]1CN(C)C(=O)c2ccc(NC(=O)C3CCOCC3)cc2OC[C@@H](C)N(CC2CC2)C[C@H]1C	-6
O=C(Nc1ccccn1)c1ccc(-c2ccccc2)cc1	113*
O=C1CCCn2cc(nn2)COCC2CCCN12 (centres undefined)	-4[25 µM]
CO[C@@H]1CN(C)C(=O)c2ccc(NC(=O)C3CCC3)cc2OC[C@@H](C)N(Cc2cccnc2)C[C@H]1C	-1
CC1=C(C#N)c2nc(N)c(C#N)c(C)c2/C1=C\c1ccccc1	49*
O=C(c1cccnc1)N1C[C@@H]2[C@H](c3ccccc31)[C@H](CO)N2C(=O)Nc1ccccc1Cl	1
Cc1cnc(NC(=O)c2cc3c(s2)CCCC3)s1	65*
COc1cccc(C#Cc2ccc3c(c2)[C@H]2[C@H](CCN2S(=O)(=O)c2ccc(C)cc2)[C@@H](CO)N3)c1	17[25 µM]
COc1ccc(CN2C[C@@H](O)COC[C@@H]3O[C@H](CC(=O)N(C)C)CC[C@H]32)cc1	-4[25 µM]
Cc1ccc(NC(=O)c2ccc3c(c2)OCCO3)nc1	64*
COc1ccc(S(=O)(=O)N[C@@H]2CC[C@@H](CCNC(=O)CN3CCOCC3)O[C@@H]2CO)cc1	5
COCC(=O)N1[C@@H]2c3cccc(=O)n3C[C@@H]2[C@@H](CO)[C@@H]1C(=O)NCc1ccccc1	1[25 µM]
OCCN1CCN(CCCN2c3ccccc3Sc3ccc(Cl)cc32)CC1	-78
CNC[C@@H]1Oc2ccc(NC(=O)NC(C)C)cc2C(=O)N(C)C[C@@H]1C	3
CCC(=O)N1[C@H](CN(C)C(=O)c2cccc(F)c2)[C@@H](c2ccccc2)[C@@H]1CO	-24
O=C(Nc1ccc(F)cc1)N1CC(=O)N2[C@@H](CO)[C@H](c3ccc(C#Cc4cccnc4)cc3)[C@@H]2C1	-2[25 µM]
C[C@@H](NC(=O)C[C@@H]1C=C[C@H](NS(=O)(=O)c2cccc(F)c2)[C@H](CO)O1)c1ccccc1	-1[25 µM]
Cc1ccc(N2C(=O)c3cccc4c([N+](=O)[O-])ccc(c34)C2=O)c2cccnc12	2
SMILES	BL2 CD40 inh
CC(=O)c1cnc(-c2ccccc2Cl)s1	1
CC(C)NC(=O)N1[C@H](C#N)[C@H](c2ccc(C#CC3CCCCC3)cc2)[C@@H]1CO	9
COc1ccc2c3c([nH]c2c1)[C@@H](CO)N(C(=O)Nc1ccc(F)cc1)CC31CN(C(=O)Nc2c(C)noc2C)C1	-20[25 µM]
C[C@H](CO)N1C[C@H](C)[C@@H](CN(C)Cc2ccc(Oc3ccccc3)cc2)OCc2ccccc2-c2ccccc2C1=O	69*[25 µM]
COc1ccc(C(=O)Nc2ccc3ccccc3n2)c(OC)c1OC	51*
CCC(=O)N1Cc2cc(C(=O)N3CCCCC3)nc(-c3cccc(-c4cccnc4)c3)c2[C@H]1CCO	1[25 µM]
C[C@H](CO)N1C[C@H](C)[C@@H](CN(C)C(=O)C2CCCCC2)OCCCC[C@H](C)Oc2ccc(NC(=O)Nc3ccc(C(F)(F)F)cc3)cc2C1=O	3
O=C(c1cc(-c2ccc3c(c2)OCO3)on1)N1CCOCC1	48*
COc1ccc(S(=O)(=O)Nc2ccc3c(c2)C(=O)N([C@@H](C)CO)C[C@H](C)[C@@H](CN(C)Cc2ccc(C(F)(F)F)cc2)OCCCC[C@H](C)O3)cc1	15[25 µM]
NS(=O)(=O)c1ccc(N=Cc2c(O)[nH]c3ccccc23)cc1	-9[25 µM]
Cc1ccccc1C(=O)N1CCC(C(=O)Nc2nccs2)CC1	-13
O=C(N/N=C/c1cccnc1)c1ccc2c(c1)OCO2	-33
COc1ccc2c3c([nH]c2c1)[C@H](CO)N(C(=O)Nc1cccc(F)c1)CC31CCN(S(=O)(=O)c2cccc(C)c2)CC1	80*[25 µM]
Cc1noc(C)c1NC(=O)N(C)C[C@@H]1Oc2cc(C#CCN(C)C)ccc2S(=O)(=O)N([C@@H](C)CO)C[C@H]1C	2[25 µM]
N#C[C@H]1[C@H](c2ccc(C#CC3CCCC3)cc2)[C@H](CO)N1C(=O)Nc1ccc(F)cc1	10
N#C[C@H]1N[C@@H](CO)[C@@H]1c1ccc(C#Cc2ccccc2F)cc1	+[25 µM]
CCCN(C[C@@H]1N[C@@H](CO)[C@H]1c1ccc(-c2cccnc2)cc1)C(C)=O	-4[25 µM]
O=C(CN1C(=O)c2ccccc2S1(=O)=O)Nc1ncc(Cl)cc1Cl	56*
C[C@H]1CN([C@@H](C)CO)C(=O)c2ccccc2-c2ccccc2CO[C@H]1CN(C)C(=O)c1ccccc1	-6
COc1ccc(CCNC(=O)COC(=O)c2cccs2)cc1	1
O=C(C[C@@H]1CC[C@H]2[C@@H](COC[C@H](O)CN2S(=O)(=O)c2cccc(F)c2)O1)NCc1ccncn1	0[25 µM]
CC(=NNC(=S)N1CC2CCC(CC2)C1)c1ccccn1	-17
O=C(Nc1nc2ccccc2s1)c1ccc(OCC2CCCO2)cc1 (centres undefined)	56*
COc1ccc(C(=O)N2CCC(N3CCN(c4ccccc4)CC3)CC2)cc1	3
C[C@@H](C(=O)N(C)C[C@@H]1OCc2ccccc2-c2ccccc2C(=O)N([C@@H](C)CO)C[C@@H]1C)c1ccccc1	-2
SMILES	BL2 CD40 inh
CCCCNC(=O)C1(C)CCN1C(=O)c1ccc(C)c(F)c1 (centres undefined)	3
c1ccc(-c2nnc(-c3ccccn3)nn2)nc1	49*
O=C(C1CCCC1)N1C[C@@H]2N[C@H](C1)C2c1ccc(-c2cccc(F)c2)cc1 (some centres undefined)	8
O=C(CN1CCOCC1)N[C@@H]1CC[C@H](CCNC(=O)C2CCCC2)O[C@@H]1CO	-8
COc1ccc(CN=C2NN=C(c3cccc(OC)c3)CS2)cc1	-48
O=C(NCCN1CCCC1)[C@@H]1[C@@H](CO)[C@@H]2Cn3c(cccc3=O)[C@H]1N2C(=O)c1ccccc1	1
CC(C)NC(=O)N1[C@H](C#N)[C@@H](c2ccc(C#CC3CCCCC3)cc2)[C@@H]1CO	-3
N#C[C@H]1N[C@H](CO)[C@@H]1c1ccc(C#Cc2cccnc2)cc1	-18[25 µM]
O=C(C[C@@H]1C[C@@H]2c3cc(NC(=O)NC4CCCCC4)ccc3O[C@@H]2[C@H](CO)O1)NC1CCCCC1	4
CC(C)(C)c1cc(/C=C(\C#N)C(N)=S)cc(C(C)(C)C)c1O	56*[25 µM]
COc1ccc(C(=O)Nc2ccc(C(=O)OCC(=O)c3ccccc3)cc2)cc1	3
CC(=O)N1CC2(C1)[C@H](c1ccc(-c3ccc(F)cc3)cc1)[C@@H](CO)N2CC1CC1	1[25 µM]
CCS(=O)(=O)Nc1ccc2c(c1)C(=O)N(C)[C@H]1CC[C@@H](CC(=O)NCc3ccccc3F)O[C@@H]1CO2	0[25 µM]
CN(C)CCCN1c2ccccc2Sc2ccc(Cl)cc21	-40
CC1(C)Oc2ccc(C#N)cc2C(N2CCCC2=O)C1O (centres undefined)	-2[25 µM]
Cc1ccc2nc(-c3cc(-c4ccccc4)no3)cn2c1	63*
COC(=O)CCCNc1ncccc1[N+](=O)[O-]	7
COc1ccc(CN2CC3(CCN(C(=O)Cc4ccncc4)CC3)c3c([nH]c4cc(OC)ccc34)[C@@H]2CO)cc1	15[25 µM]
O=C(c1ccc(F)cc1)N1C[C@@H]2N[C@H](C1)C2c1ccc(-c2ccccc2F)cc1 (some centres undefined)	4[25 µM]
